Screening results (PubChem BioAssay)
esBAF inh = Bmi1 luciferase reporter increase in mESCs, primary screen, esBAF inhibitor project, mouse ES cells, Bmi1 luciferase knock-in, single point; 350,000 tested, 2% active; reporter increase, % at 12.5 µM; 24 h; 100% = twice the neutral-well signal; in the data active = activation above about 40%; inconclusive = no clear call, values can overlap the other calls;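 also: a rise in the Bmi1 reporter signal indicates esBAF inhibition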
MITF act = activators of MITF-driven TRPM1 promoter reporter, primary screen, cell-based, SK-MEL-5, luciferase, single point; SK-MEL-5 TRPM1-promoter luciferase, 24 h; % of positive control, neutral wells = 0; activation, % at 12.5 µM; 300,000 tested, 0.75% active; AID 588334, 2011;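 active = mean activation of at least 80% with every replicate also reaching 80%; inconclusive = mean reaches 80% but some replicate falls short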
PfHsp90 yeast 2 = growth inhibition of PfHsp90-expressing yeast, primary screen, antimalarial PfHsp90 inhibitor project, S. cerevisiae, BacTiter-Glo luminescence, single point, set 2. BacTiter-Glo ATP, 48 h; yeast lacking PDR1 and PDR3 efflux regulators. inhibition, % at 9.4 µM. 310,000 tested, 0.32% active. AID 504621, 2011;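 active = every replicate shows inhibition above about 80%, whatever the replicate mean, limit read from the data; inconclusive = mean inhibition reaches the set limit but some replicate falls short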
Wnt act = Wnt/beta-catenin pathway activators, primary screen, cell-based, plate reader, single point; Wnt/beta-catenin reporter cell assay, activator; activation, % at 9.35 µM; 300,000 tested, 1.2% active; AID 743398, 2014; in the data active = activation above about 30%, passing the limit was not always enough; inconclusive = no clear call, values can overlap the other calls
Vif inh = HIV Vif self-association inhibitors, primary screen, imaging, HEK293T, single point; HEK293T cells, Vif self-association by quenched fluorescence, 24 h; inhibition, % at 7.49 µM; 340,000 tested, 0.35% active; AID 602346, 2012; in the data active = inhibition above about 50%, passing the limit was not always enough; inconclusive = no clear call, values can overlap the other calls; inactive = below about 31%
N-glyco inh = increase of ERlucT glycosylation luciferase signal, primary screen, N-linked glycosylation inhibitor project, D54 ERlucT cells, luminescence, set 2 | reporter increase, % at 12.5 µM | 360,000 tested, 0.23% active | D54 ERlucT glycosylation luciferase reporter, 24 h; percent of 100 nM tunicamycin response;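 active = mean luciferase reporter signal, scaled so untreated is 0 and the glycosylation-blocking control 100, at or above a set limit in every replicate; inconclusive = mean reaches the limit but not every replicate does; inactive = mean below the limit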;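 also: luciferase carries N-glycosylation sites so blocking glycosylation raises the light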
Large screens that a line does not name were inactive; ! = repeats disagree. An excerpt weighted towards active compounds, which were near 3% of everything screened.

COc1ccc2c(c1)[C@@]13CCC=C[C@H]1[C@@H](C2)NCC3	Vif inh 61.2
C[C@H]1C[C@@H](C)C(=O)[C@@H]([C@H](O)CC2CC(=O)NC(=O)C2)C1	PfHsp90 yeast 2 105.8 (no result: MITF act)
CN1C(=O)C(=Cc2ccc(N3CCCCCC3)o2)C(=O)N(C)C1=S	esBAF inh 40.8 (no result: MITF act)
CN1C(=O)C(=Cc2ccc(N3CCOCC3)o2)C(=O)N(C)C1=O	none (no result: esBAF inh)
COC(=O)[C@@H]1[C@@H](CO)[C@@H]2Cn3c(ccc(-c4ccc(F)cc4)c3=O)[C@H]1N2Cc1cccnc1	none (no result: MITF act, PfHsp90 yeast 2, Wnt act, Vif inh, N-glyco inh)
NP(=O)(Nc1ccccc1)Nc1ccccc1	none
COc1ccc2c(c1)/C(=C/c1cnc[nH]1)C(=O)N2	esBAF inh 52.3
O=C1NC(=S)NC(=O)C1=Cc1ccc(Br)s1	PfHsp90 yeast 2 123.3 (no result: MITF act)
Cc1cccn2c(NCC3CCCO3)c(C(C)C)nc12 (stereo not drawn)	none (no result: MITF act, PfHsp90 yeast 2, Wnt act)
Cc1nn(CC(C)C)c(Cl)c1C(=O)NC1CCC(C)CC1 (stereo not drawn)	esBAF inh 66.2, MITF act 95.6 (no result: PfHsp90 yeast 2)
Cc1ccc(-c2nn(Cc3ccccc3)cc2C=O)cc1	Wnt act 55.2 (no result: esBAF inh)
C=C1C(=O)OC2CC3(C)OC3C3OC3C3=CC(OC3=O)C12 (stereo not drawn)	Vif inh 86.0 (no result: MITF act, PfHsp90 yeast 2)
CC(=O)c1ccc(-c2ccccc2)cc1	esBAF inh 33.7
COc1ccc2c(CCN)c[nH]c2c1	none (no result: Wnt act)
O=C1NCN(c2ccccc2)C12CCN(C(c1ccccc1OC(F)(F)F)c1nnnn1Cc1ccccc1)CC2 (stereo not drawn)	none (no result: MITF act, PfHsp90 yeast 2)
CC12CCC(=O)C=C1CCC1C2CCC2(C)C(O)CCC12 (stereo not drawn)	none
Cc1nn(Cc2ccccc2Cl)c(Cl)c1C(=O)OCC(=O)NC(=O)NC1CCCCC1	none (no result: esBAF inh)
Cc1ccc(-c2nn(Cc3ccccc3)cc2C=O)cc1C	esBAF inh 87.7
COC12CCC3(CC1C(C)(O)C(C)(C)C)[C@H]1Cc4ccc(O)c5c4[C@@]3(CCN1CC1CC1)C2O5 (stereo partly drawn)	N-glyco inh 58.9 (no result: PfHsp90 yeast 2)
Clc1ccc(Cn2ccnc2)cn1	none (no result: PfHsp90 yeast 2)
Cc1cc(C(=O)OCC(=O)Nc2ccc(F)cc2F)c(C)n1C1CC1	none
CCCCCCCCCCCCCCCC[N+](C)(C)C	PfHsp90 yeast 2 109.1
Clc1ccc(CCC(Cn2ccnc2)Sc2c(Cl)cccc2Cl)cc1 (stereo not drawn)	PfHsp90 yeast 2 88.0
CCOc1c(Cl)cc(CNC(C)C(O)c2ccccc2)cc1OC (stereo not drawn)	none
CCc1ccccc1N1C(=O)NC(=O)/C(=C\c2cc(C)n(C)c2C)C1=O	none (no result: esBAF inh)
CCOc1cc(-c2nc3c(C)cccn3c2NCC2CCCO2)ccc1O (stereo not drawn)	none (no result: Wnt act)
O=C1/C(=C/c2ccccc2)C[C@@]2(O)[C@H]3Cc4ccc(O)c5c4[C@@]2(CCN3CC2CC2)C1O5 (stereo partly drawn)	esBAF inh 54.1 (no result: PfHsp90 yeast 2, Wnt act)
CC(=O)c1ccc(OC(=O)N(C)c2ccccc2)cc1	none (no result: esBAF inh)
CNC(=O)c1cccn(Cc2ccc(C(F)(F)F)cc2)c1=O	N-glyco inh 34.4
Cc1cc(C(=O)OCC(=O)Nc2ccccc2F)c(C)n1C1CC1	esBAF inh 56.6, MITF act 85.3
COc1ccc(O)c2c(=O)c3c(OC)cc4c(c3oc12)C1C=COC1O4 (stereo not drawn)	Vif inh 73.1
C[C@]12CC[C@H]3[C@@H](CCC4=CC(=O)CC[C@@]43C)[C@@H]1CC[C@@H]2O	Wnt act 33.3! (no result: PfHsp90 yeast 2)
COc1cc(C(CN)CC(=O)O)ccc1O (stereo not drawn)	none
Cc1cc(N(CCCl)CCCl)ccc1C=Cc1ccncn1	Vif inh 77.1 (no result: PfHsp90 yeast 2)
CNC(=O)c1cccn(Cc2cc(C(F)(F)F)cc(C(F)(F)F)c2)c1=O	none (no result: esBAF inh)
O=C(COc1ccccc1)N1CCN(CC(O)COc2ccccc2)CC1 (stereo not drawn)	Vif inh inconclusive
